Bioassay records: PubChem, Broad Institute
The list is a sample of the results.
aSyn UTR act: Activators working through SNCA 5'UTR binding (MLPCN); alpha-synuclein 5'UTR reporter, activators screen; activity score, % (tested at 7.5 µM), hits read low; 300,000 tested, 7.1% active; AID 1814; in the data active = activity score below about -60%
Each line names hits and unclear results; the compound was inactive in the other large screens.

Cc1ccccc1C(=O)c1cccn1CC(=O)NCc1ccccc1Cl	aSyn UTR act -100
CCn1ccnc1CNC(=O)c1ccc2oc(CCCc3ccccc3)nc2c1	aSyn UTR act -75
COc1ccc2cc3cc(C(=O)N4CC(C)CC(C)C4)oc3nc2c1 (stereo not given)	aSyn UTR act -124.7
Brc1cc(Br)c2nc(-c3cccs3)ccc2c1	aSyn UTR act -157
c1ccc(COc2ccc3nocc3c2)cc1	aSyn UTR act -104
N/C(=N\NC(=O)Nc1ccccc1)c1ccccn1	aSyn UTR act -168
C/C(=C\c1ccccc1)C(=O)Nc1cc(C)on1	aSyn UTR act -161
Oc1c(Cl)cc(Cl)cc1C=Nc1ccc2c(c1)OCCO2	aSyn UTR act -63
O=C(Nc1ccc(Cc2ccncc2)cc1)c1ccc([N+](=O)[O-])o1	aSyn UTR act -150.3
Cc1sc(NC(=O)c2ccccc2F)c(CN2CCCCC2)c1C	aSyn UTR act -124.0
C=CCc1cccc(CNc2cnc3ccccc3c2)c1O	aSyn UTR act -94.5
CCOc1ccc2nc(NC(=S)N(C)C)sc2c1	aSyn UTR act -82
Cc1ccc(/C=C2/C(=O)ON=C2c2ccccc2)o1	aSyn UTR act -66
O=C(COC(=O)c1ccccc1Nc1ccc(SC(F)F)cc1)NC1CC1	aSyn UTR act -100.4
COCCCNC(=O)C(=O)Nc1ccc2c(c1)N(S(=O)(=O)c1cccs1)CCC2	none
CC(=O)c1sc(N/N=C/c2cccc(O)c2)nc1C	aSyn UTR act -338
Cc1cc(C)nc(NC(=O)c2ccc3c(c2)OCO3)c1	aSyn UTR act -94.1
CC(=O)OCCCN1c2ccccc2Nc2nnc(-c3ccccc3)cc21	aSyn UTR act -155
CCCNC(=O)c1cc(-c2ccc3c(c2)OCO3)on1	aSyn UTR act -105
Cc1ccc(NC(=O)Nc2cccs2)c(Cl)c1	aSyn UTR act -201
Cc1nc2ccc(-c3ccccc3)cc2o1	aSyn UTR act -79
CCCc1nnc(NC(=O)c2cc3ccccc3o2)s1	aSyn UTR act -88
COc1ccc(-n2c(C)nc3c(cnn3-c3ccc(C)c(C)c3)c2=O)cc1	aSyn UTR act -85
CC1(C)CC(=O)/C(=N/Nc2ccc(Cl)cc2)CO1	aSyn UTR act -230.1
O=C(Nc1nc(-c2ccccn2)cs1)C1CCCC1	aSyn UTR act -97
CN(C)c1ccc(/C=N/NC(=O)c2sccc2-n2cccc2)cc1	aSyn UTR act -150
Cn1cc(Cl)c(C(=O)Nc2nccs2)n1	aSyn UTR act -72
Nc1cc(Cl)ccc1C(=O)OCC(=O)N1CCCC1	aSyn UTR act -69
COc1ccc(NC(=O)c2sc3nc(C)cc(C)c3c2N)cc1	aSyn UTR act -172
COCC1CCN(C(=O)c2ccc3oc(CCCc4ccccc4)nc3c2)C1 (stereo not given)	aSyn UTR act -95
Fc1ccc(-c2nnc(CSc3nnc4ccccn34)o2)cc1	aSyn UTR act -116
Cc1ccc(O)c(C(=O)CC(=O)c2cccc(F)c2)c1	aSyn UTR act -85
O=C(NNc1nc(-c2ccc(Cl)cc2)cs1)c1ccco1	aSyn UTR act -73
Clc1ccc(Cn2nc(-c3ccccc3)nc2-c2ccccc2)cc1	aSyn UTR act -114
COc1cc(CNCCO)ccc1OCC(=O)Nc1ccc(Br)cc1	aSyn UTR act -68.9
Fc1ccc(/C=N/NC(=S)Nc2ccc(Cl)cc2)cc1F	aSyn UTR act -132
Cc1cc(C)c2c(N)c(C(=O)Nc3ccccc3F)sc2n1	aSyn UTR act -157
O=C1Nc2ccccc2S/C1=C/Nc1cccc(Cl)c1	aSyn UTR act -203
Cc1ccc(C(=O)OCC(=O)NCc2cccs2)c(C)c1	aSyn UTR act -75
Fc1ccc(N2CCN(c3cnc4ccccc4n3)CC2)cc1	aSyn UTR act -251
COc1ccc(C(=O)NC(=S)Nc2cc(C)ccn2)cc1[N+](=O)[O-]	aSyn UTR act -68
O=C(NC(=S)Nc1ccc(N2CCCC2)cc1)c1ccccc1[N+](=O)[O-]	aSyn UTR act -104
CC1Oc2cc3oc4c(O)c5c(cc4c(=O)c3c(O)c2C1(C)C)C=CC(C)(C)O5 (stereo not given)	aSyn UTR act -265
CCOc1ccc2cc(/C=C/C(=O)c3ccco3)c(Cl)nc2c1	aSyn UTR act -172
CCOC(=O)C1CCCCN1C(=O)CCc1nnc(-c2ccc3c(c2)OCO3)o1 (stereo not given)	aSyn UTR act -65
N/C(=N\c1nc2c(c(=O)[nH]1)CCC2)Nc1cccc2ccccc12	aSyn UTR act -71
CC(C)c1ccc2c(c1)C(N1CCNCC1)Cc1ccc(F)cc1S2 (stereo not given)	none
C=CCSc1nnc(NC(=O)c2ccc(Cl)nc2)s1	aSyn UTR act -76.9
Nc1cc(C(=O)OCC(=O)N2CCCC2)ccc1Cl	aSyn UTR act -62
NNc1nc(-c2ccccc2)cs1	aSyn UTR act -91.7
CC(C)c1ccc(NC(=S)Nc2ccc3cn[nH]c3c2)cc1	aSyn UTR act -94
O=C(NC1CCCCCCC1)NC1CCCCC1	aSyn UTR act -127.1
Cc1ccc2c(c1)COc1c3ccc(C(=O)NCC4CC4)cc3nn1-2	aSyn UTR act -177
O=C(Cn1cnc2ccccc2c1=O)c1ccc(Br)cc1	aSyn UTR act -153.2
COc1ccc2nc(SCc3ccccc3C)nc(C)c2c1	aSyn UTR act -106.9
COC(=O)c1ccc(N=NNc2ccccc2)cc1	aSyn UTR act -226.2
Cc1ccc(C)c(NC(=O)/C(C#N)=C/c2cn(CC(=O)NCc3ccco3)c3ccccc23)c1	none
Cc1cc(NC(=O)NC(=O)c2ccccc2)no1	aSyn UTR act -120
COc1cccc2c1C(=O)c1c(O)c3c(c(O)c1C2=O)C[C@@](O)(C(=O)CO)C[C@@H]3O[C@H]1C[C@H](N)[C@H](O)[C@H](C)O1	none
CC(=Nc1ccccc1O)c1sc2ccccc2c1O	aSyn UTR act -93
CC(C)(C)c1nnc(NC(=S)Nc2ccccc2)s1	aSyn UTR act -167
CCN(CC)S(=O)(=O)c1cc(NC(=O)c2ccc(Br)s2)ccc1C	aSyn UTR act -95
CC(C)(C)c1ccc(-c2noc(-c3ccc4c(c3)CCO4)n2)cc1	aSyn UTR act -157
Cc1ccc(-c2nc3c(=O)n(C)c4ccccc4c3o2)cc1	aSyn UTR act -72
CCOC(=O)c1ccc2[nH]c3c(c2c1)CCCCC3=O	aSyn UTR act -101.6
CCOC(=O)/C=C(/C)N1N=C(c2ccc(OC)cc2)CC1c1cccc([N+](=O)[O-])c1 (stereo not given)	aSyn UTR act -165.6
O=C(O)c1ccc(NNC(=S)Nc2cc(C(F)(F)F)ccc2Cl)cc1	aSyn UTR act -141.5
c1ccc(N/N=C(\Cc2nc3ccccc3[nH]2)c2ccccc2)cc1	aSyn UTR act -102
Nc1cc(C(F)(F)F)ccc1OCC1CCCO1 (stereo not given)	aSyn UTR act -91
O=C(Nc1ccc(-c2nnn(CC(=O)N3CCN(C(=O)c4ccco4)CC3)n2)cc1)c1ccccc1F	aSyn UTR act -71
Cc1ccc(-c2[nH]n3c(=O)c4c(nc3c2C)CCCC4)cc1	aSyn UTR act -74.9
O=C(Nc1ccc(Oc2ccc(NC(=O)Nc3ccc([N+](=O)[O-])cc3)cc2)cc1)Nc1ccc([N+](=O)[O-])cc1	none
O=C(N/N=C/c1ccc([N+](=O)[O-])cc1)c1[nH]ncc1Br	aSyn UTR act -68
Cc1ccc(-n2ncc3c(NNC(=O)c4ccco4)ncnc32)cc1Cl	aSyn UTR act -166
CC(=O)Nc1ccc(NC(=O)CN(c2cccc([N+](=O)[O-])c2)S(C)(=O)=O)cc1	none
N#Cc1cc2c(nc1SCC(=O)Nc1sc3c(c1C#N)CCC3)CCCC2	aSyn UTR act -239.9
Cc1cccc(NC(=O)c2cnn3ccccc23)c1C	aSyn UTR act -85
COCCn1c(C)cc(C(=O)CSc2nc3ccccc3c(=O)n2Cc2ccco2)c1C	aSyn UTR act -176
Cc1ccc(Cn2c(SCc3cccnc3)nc3c2c(=O)n(C)c(=O)n3C)cc1	none
C/C(=N\NC(=O)c1ccccc1N)c1ccc(NC(=O)Cc2ccccc2)cc1	aSyn UTR act -68
CCCc1nnc(NC(=O)c2cccc(OC)c2)s1	aSyn UTR act -91
O=c1[nH]c(-c2ccc(O)cc2)nc2scc(-c3cccs3)c12	aSyn UTR act -138
